Results filed as inconclusive are left out. Some structures have more than one record in an assay (separate samples or runs), and their calls can disagree. Calls of active or inactive are those of the source. The calls were made as follows: active = hit-call score of the fitted dose curve at least 0.9, where 1 is the maximum; inconclusive = response in the unintended direction; inactive = score below 0.9.
Experiments:
[1] = biological target: human Phosphoinositide 3-kinase alpha (PI3Ka), PIK3CA (gene 5290) (UniProt P42336); assay: NVS_ENZ_hPI3Ka: NovaScreen (NVS) Enzymatic Assay for human Phosphoinositide 3-kinase alpha (PI3Ka) (AID 2283196)
Chain of human Phosphoinositide 3-kinase alpha (PI3Ka), PIK3CA (gene 5290) (P42336 whole entry, looked up): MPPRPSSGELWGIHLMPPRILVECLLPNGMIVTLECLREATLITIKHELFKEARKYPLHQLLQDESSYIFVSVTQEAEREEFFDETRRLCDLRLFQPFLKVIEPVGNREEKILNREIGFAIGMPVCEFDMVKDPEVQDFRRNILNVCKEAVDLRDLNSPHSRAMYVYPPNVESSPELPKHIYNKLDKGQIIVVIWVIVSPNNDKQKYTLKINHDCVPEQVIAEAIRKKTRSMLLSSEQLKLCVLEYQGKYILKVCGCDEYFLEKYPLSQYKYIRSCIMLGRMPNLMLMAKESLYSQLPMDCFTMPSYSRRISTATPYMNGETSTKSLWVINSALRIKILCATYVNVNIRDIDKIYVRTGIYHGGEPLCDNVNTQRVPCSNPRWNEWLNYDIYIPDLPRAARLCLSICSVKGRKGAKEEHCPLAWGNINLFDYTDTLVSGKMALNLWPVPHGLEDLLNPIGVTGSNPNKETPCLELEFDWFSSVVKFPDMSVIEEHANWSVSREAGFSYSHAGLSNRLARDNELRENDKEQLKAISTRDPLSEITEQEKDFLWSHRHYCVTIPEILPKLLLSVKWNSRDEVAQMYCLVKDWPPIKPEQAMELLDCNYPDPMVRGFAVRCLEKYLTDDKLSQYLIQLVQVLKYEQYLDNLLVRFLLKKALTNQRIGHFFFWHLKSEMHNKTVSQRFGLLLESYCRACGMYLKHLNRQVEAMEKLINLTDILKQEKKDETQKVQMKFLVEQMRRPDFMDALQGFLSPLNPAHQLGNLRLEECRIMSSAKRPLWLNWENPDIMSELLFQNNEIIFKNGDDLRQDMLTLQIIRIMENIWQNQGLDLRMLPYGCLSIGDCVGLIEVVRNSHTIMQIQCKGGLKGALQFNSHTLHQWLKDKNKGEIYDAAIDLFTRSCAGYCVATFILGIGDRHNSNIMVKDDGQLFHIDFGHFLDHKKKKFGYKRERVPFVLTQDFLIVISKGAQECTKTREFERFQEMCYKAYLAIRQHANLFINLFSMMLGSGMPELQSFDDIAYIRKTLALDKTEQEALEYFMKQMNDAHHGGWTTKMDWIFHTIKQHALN
In short: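 Recombinant human PI3Kα with fluorescent substrate, 1 h, product separated by electrophoretic mobility shift; 25 uM duplicate screen, hits (e.g., 30% inhibition) retested singly up to 50 uM; loss of signal vs DMSO.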

[2] = biological target: human Protein Phosphatase, Mg2+/Mn2+ Dependent 1A (PPM1A), PPM1A (gene 5494) (UniProt P35813); assay: NVS_ENZ_hPPM1A: NovaScreen (NVS) Enzymatic Assay for human Protein Phosphatase, Mg2+/Mn2+ Dependent 1A (PPM1A) (AID 2283198)
In short: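 Primary screen in duplicate at 25 uM, with actives then titrated to a maximum of 50 uM. Recombinant PPM1A dephosphorylation of fluorescent substrate measured at 1 h, with substrate and product separated by mobility shift; inhibition fitted against DMSO.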

[3] = biological target: human Protein Tyrosine Phosphatase Receptor Type B (PTPRB), PTPRB (gene 5787) (UniProt P23467); assay: NVS_ENZ_hPTPRB: NovaScreen (NVS) Enzymatic Assay for human Protein Tyrosine Phosphatase Receptor Type B (PTPRB) (AID 2283211)
In short: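 Recombinant human PTPRB with a fluorescent substrate, product separated by electrophoretic mobility shift; read 1 h after dosing. Primary screen in duplicate at 25 uM; actives then retested in concentration series; loss of signal versus DMSO.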

[4] = biological target: human Rho Associated Coiled-coil Containing Protein Kinase 1 (ROCK1), ROCK1 (gene 6093) (UniProt Q13464); assay: NVS_ENZ_hROCK1: NovaScreen (NVS) Enzymatic Assay for human Rho Associated Coiled-coil Containing Protein Kinase 1 (ROCK1) (AID 2283214)
In short: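 Compounds first run in duplicate at 25 uM against recombinant human ROCK1, then followed in concentration series. Kinase activity was read 1 h post-dosing by fluorescence with mobility-shift separation, as signal loss relative to DMSO.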

[5] = biological target: human Matrix Metalloproteinase-9 (MMP9), MMP9 (gene 4318) (UniProt P14780); assay: NVS_ENZ_hMMP9: NovaScreen (NVS) Enzymatic Assay for human Matrix Metalloproteinase-9 (MMP9) (AID 2283190);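 also: cell-free recombinant MMP9 protease activity read by fluorescent substrate signal; active means inhibition seen as loss of fluorescence signal versus DMSO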
Chain of human Matrix Metalloproteinase-9 (MMP9), MMP9 (gene 4318) (P14780 whole entry, looked up): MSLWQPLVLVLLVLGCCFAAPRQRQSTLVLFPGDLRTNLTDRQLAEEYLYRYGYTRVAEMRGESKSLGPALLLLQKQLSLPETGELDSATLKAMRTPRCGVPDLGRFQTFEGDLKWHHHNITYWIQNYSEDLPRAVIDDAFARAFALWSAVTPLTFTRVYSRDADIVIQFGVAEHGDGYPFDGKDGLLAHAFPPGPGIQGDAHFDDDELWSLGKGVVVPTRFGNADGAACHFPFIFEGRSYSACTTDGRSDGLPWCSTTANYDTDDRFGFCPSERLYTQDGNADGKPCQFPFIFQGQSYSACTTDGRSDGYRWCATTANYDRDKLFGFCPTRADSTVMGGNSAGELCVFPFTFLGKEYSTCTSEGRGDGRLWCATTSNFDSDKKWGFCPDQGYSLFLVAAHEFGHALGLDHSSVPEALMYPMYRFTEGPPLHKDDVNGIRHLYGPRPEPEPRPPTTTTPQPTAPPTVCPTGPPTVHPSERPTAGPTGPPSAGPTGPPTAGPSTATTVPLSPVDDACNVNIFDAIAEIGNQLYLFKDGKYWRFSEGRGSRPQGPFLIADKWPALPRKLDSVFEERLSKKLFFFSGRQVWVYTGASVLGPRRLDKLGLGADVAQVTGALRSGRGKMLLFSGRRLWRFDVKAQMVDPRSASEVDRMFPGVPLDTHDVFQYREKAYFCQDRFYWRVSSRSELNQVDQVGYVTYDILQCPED
In short: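 Cell-free recombinant MMP9 enzyme activity measured by fluorescence intensity 1 h after dosing. Primary screen in duplicate at 25 uM, actives followed in concentration series; loss of signal relative to DMSO.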

[6] = biological target: human Phosphodiesterase 4A1 (PDE4A1), PDE4A (gene 5141) (UniProt P27815); assay: NVS_ENZ_hPDE4A1: NovaScreen (NVS) Enzymatic Assay for human Phosphodiesterase 4A1 (PDE4A1) (AID 2283191)
Chain of human Phosphodiesterase 4A1 (PDE4A1), PDE4A (gene 5141) (P27815 whole entry, looked up): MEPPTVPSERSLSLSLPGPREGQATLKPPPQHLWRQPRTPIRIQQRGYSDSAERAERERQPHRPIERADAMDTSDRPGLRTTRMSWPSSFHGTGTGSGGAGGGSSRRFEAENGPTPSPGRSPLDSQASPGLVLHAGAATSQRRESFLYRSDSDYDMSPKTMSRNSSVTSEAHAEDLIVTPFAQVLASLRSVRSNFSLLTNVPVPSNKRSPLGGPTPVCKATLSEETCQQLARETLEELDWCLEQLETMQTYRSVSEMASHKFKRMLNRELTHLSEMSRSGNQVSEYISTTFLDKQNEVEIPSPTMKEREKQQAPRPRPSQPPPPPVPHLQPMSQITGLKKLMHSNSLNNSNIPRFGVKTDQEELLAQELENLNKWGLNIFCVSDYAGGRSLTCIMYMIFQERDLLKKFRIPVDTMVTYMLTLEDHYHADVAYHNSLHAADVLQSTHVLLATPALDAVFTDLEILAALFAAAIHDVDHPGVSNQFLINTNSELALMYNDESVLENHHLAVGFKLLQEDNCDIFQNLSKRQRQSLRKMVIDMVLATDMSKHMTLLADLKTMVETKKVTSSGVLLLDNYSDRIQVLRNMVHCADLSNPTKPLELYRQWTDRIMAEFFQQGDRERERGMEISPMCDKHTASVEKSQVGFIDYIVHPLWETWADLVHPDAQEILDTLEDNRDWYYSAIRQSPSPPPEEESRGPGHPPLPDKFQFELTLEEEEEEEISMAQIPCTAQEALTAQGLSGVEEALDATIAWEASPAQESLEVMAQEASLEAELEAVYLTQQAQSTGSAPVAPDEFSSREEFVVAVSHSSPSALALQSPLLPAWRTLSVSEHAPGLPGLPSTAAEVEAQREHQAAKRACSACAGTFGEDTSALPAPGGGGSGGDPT
In short: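 Fluorescent substrate turnover by recombinant PDE4A1 read after 1 h by mobility-shift separation. Primary duplicate screen at 25 uM; hits retested in concentration series with a 50 uM maximum, relative to DMSO.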

[7] = biological target: human Protein Tyrosine Phosphatase Non-receptor Type 4 (PTPN4), PTPN4 (gene 5775) (UniProt P29074); assay: NVS_ENZ_hPTPN4: NovaScreen (NVS) Enzymatic Assay for human Protein Tyrosine Phosphatase Non-receptor Type 4 (PTPN4) (AID 2283208)
In short: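 Screened in duplicate at 25 uM, with hits then titrated to a top concentration of 50 uM. Recombinant Sf9-derived PTPN4 turnover was read by fluorescence with electrophoretic separation, 1.33 h after compound addition. DMSO served as baseline.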

[8] = biological target: human Protein Tyrosine Phosphatase Non-receptor Type 9 (PTPN9), PTPN9 (gene 5780) (UniProt P43378); assay: NVS_ENZ_hPTPN9: NovaScreen (NVS) Enzymatic Assay for human Protein Tyrosine Phosphatase Non-receptor Type 9 (PTPN9) (AID 2283209)
Chain of human Protein Tyrosine Phosphatase Non-receptor Type 9 (PTPN9), PTPN9 (gene 5780) (P43378 whole entry, looked up): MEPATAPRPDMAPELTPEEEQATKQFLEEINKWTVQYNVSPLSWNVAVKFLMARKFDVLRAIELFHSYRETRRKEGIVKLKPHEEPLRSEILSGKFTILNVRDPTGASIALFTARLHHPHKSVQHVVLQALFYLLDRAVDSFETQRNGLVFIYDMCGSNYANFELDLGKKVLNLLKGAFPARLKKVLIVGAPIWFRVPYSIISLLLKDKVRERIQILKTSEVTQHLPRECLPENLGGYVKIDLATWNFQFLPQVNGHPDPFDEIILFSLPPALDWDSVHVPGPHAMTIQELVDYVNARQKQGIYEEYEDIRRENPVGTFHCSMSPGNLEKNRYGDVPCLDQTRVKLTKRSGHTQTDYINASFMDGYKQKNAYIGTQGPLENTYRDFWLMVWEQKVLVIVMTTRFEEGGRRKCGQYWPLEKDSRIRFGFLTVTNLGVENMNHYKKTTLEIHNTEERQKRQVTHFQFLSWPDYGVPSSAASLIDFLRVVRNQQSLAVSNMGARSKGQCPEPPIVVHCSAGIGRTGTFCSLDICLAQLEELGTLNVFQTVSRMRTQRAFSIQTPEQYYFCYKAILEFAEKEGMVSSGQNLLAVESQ
In short: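 Sf9-expressed enzyme in a cell-free assay, fluorescence read 1.33 h after dosing with mobility-shift separation of substrate and product. Tested at 25 uM in duplicate, then up to 50 uM; signal loss versus DMSO.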

[9] = biological target: human Protein Tyrosine Phosphatase Receptor Type M (PTPRM), PTPRM (gene 5797) (UniProt P28827); assay: NVS_ENZ_hPTPRM: NovaScreen (NVS) Enzymatic Assay for human Protein Tyrosine Phosphatase Receptor Type M (PTPRM) (AID 2283215)
Chain of human Protein Tyrosine Phosphatase Receptor Type M (PTPRM), PTPRM (gene 5797) (P28827 whole entry, looked up): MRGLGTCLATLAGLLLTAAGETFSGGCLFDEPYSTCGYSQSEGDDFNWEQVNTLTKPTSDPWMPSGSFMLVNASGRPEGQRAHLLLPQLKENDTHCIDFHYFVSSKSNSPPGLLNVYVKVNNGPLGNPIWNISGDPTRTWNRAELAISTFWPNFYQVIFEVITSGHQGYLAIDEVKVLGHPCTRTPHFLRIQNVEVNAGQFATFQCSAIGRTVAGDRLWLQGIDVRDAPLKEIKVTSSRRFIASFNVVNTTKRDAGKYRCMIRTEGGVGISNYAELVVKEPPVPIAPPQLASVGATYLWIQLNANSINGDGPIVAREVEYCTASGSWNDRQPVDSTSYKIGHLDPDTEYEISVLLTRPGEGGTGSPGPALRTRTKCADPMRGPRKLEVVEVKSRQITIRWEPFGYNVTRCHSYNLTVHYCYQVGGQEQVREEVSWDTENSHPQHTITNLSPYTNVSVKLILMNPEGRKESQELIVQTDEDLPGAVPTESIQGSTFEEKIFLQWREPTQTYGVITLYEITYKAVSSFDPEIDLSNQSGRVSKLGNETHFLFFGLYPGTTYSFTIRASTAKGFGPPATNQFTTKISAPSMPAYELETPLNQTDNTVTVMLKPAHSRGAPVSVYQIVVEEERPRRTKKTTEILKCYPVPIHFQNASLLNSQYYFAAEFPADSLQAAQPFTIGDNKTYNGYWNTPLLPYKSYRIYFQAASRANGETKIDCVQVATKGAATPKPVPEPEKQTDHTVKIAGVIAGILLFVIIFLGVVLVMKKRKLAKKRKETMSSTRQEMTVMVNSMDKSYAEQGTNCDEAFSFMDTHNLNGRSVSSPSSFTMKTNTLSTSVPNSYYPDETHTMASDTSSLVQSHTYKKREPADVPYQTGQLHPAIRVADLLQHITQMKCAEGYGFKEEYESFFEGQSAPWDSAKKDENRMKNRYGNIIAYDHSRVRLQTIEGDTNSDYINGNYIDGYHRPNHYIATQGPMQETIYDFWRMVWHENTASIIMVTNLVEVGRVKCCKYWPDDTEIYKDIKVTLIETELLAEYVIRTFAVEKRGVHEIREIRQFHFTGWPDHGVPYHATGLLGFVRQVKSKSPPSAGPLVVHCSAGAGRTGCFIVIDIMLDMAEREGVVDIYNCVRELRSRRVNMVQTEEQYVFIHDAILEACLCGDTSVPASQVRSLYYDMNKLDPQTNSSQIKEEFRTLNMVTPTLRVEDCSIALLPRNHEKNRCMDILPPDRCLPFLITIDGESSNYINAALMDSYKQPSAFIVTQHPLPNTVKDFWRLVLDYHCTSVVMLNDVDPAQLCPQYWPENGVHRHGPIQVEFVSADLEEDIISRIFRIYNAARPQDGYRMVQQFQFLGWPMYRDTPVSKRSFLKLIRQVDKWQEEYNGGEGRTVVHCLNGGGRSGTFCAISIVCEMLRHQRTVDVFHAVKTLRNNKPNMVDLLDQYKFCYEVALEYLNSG
In short: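 Read-out is fluorescence after electrophoretic separation of substrate and product, taken 1.33 h post-dosing with recombinant enzyme. Compounds screened at 25 uM in duplicate, then concentration series for actives; activity as signal loss relative to DMSO.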

[10] = biological target: Serine/threonine-protein phosphatase PP1-alpha catalytic subunit (Homo sapiens) (UniProt P62136); assay: NVS_ENZ_hPPP1CA: NovaScreen (NVS) Enzymatic Assay for human Protein Phosphatase 1 Aatalytic subunit Alpha (PPP1CA) (AID 2283200)
Chain of Serine/threonine-protein phosphatase PP1-alpha catalytic subunit (Homo sapiens) (P62136 whole entry, looked up): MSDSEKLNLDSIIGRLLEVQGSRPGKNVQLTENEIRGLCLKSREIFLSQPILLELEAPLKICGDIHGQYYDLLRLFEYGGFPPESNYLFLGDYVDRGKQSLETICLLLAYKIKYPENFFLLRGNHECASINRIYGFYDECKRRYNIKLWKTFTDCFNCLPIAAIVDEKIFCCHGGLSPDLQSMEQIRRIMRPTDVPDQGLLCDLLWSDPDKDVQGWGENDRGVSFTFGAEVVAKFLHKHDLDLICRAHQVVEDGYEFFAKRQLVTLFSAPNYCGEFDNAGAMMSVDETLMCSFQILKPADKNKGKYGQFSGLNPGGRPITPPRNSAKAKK
In short: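 Chemicals were first screened in duplicate at 25 uM, and those passing threshold (e.g. 30% inhibition) were run as concentration series to 50 uM. Cell-free recombinant protein, 1.33 h read, fluorescent substrate/product mobility-shift detection, normalised to DMSO.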

[11] = biological target: human Protein Tyrosine Phosphatase Receptor Type F (PTPRF), PTPRF (gene 5792) (UniProt P10586); assay: NVS_ENZ_hPTPRF: NovaScreen (NVS) Enzymatic Assay for human Protein Tyrosine Phosphatase Receptor Type F (PTPRF) (AID 2283213)
In short: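 Cell-free fluorescence enzyme assay with recombinant protein and substrate; product separated by electrophoretic mobility shift. Read 1 h after dosing, single 25 uM duplicate screen, then concentration-response up to 50 uM; loss of signal vs DMSO.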

[12] = biological target: human Phosphodiesterase 5 (PDE5), PDE5A (gene 8654) (UniProt O76074); assay: NVS_ENZ_hPDE5: NovaScreen (NVS) Enzymatic Assay for human Phosphodiesterase 5 (PDE5) (AID 2283194)
In short: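 Screening began in duplicate at 25 uM, with actives taken into concentration-response. Enzyme activity of recombinant PDE5 toward its substrate was measured at 1 h by fluorescence mobility-shift detection, relative to DMSO controls.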

[13] = biological target: cAMP-dependent protein kinase catalytic subunit alpha (Homo sapiens) (UniProt P17612); assay: NVS_ENZ_hPKA: NovaScreen (NVS) Enzymatic Assay for human Protein Kinase A (PKA) (AID 2283192)
In short: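 Cell-free kinase activity read by fluorescence after mobility-shift separation of substrate and product, 1 h post-dosing. Single-concentration duplicate screen (25 uM) preceded singleton concentration series (top 50 uM); loss of signal versus DMSO.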

[14] = biological target: human Phosphodiesterase 10 (PDE10), PDE10A (gene 10846) (UniProt Q9Y233); assay: NVS_ENZ_hPDE10: NovaScreen (NVS) Enzymatic Assay for human Phosphodiesterase 10 (PDE10) (AID 2283195)
In short: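 Readout is fluorescence intensity following electrophoretic mobility-shift separation, 1 h after dosing of isolated PDE10A protein. Hits meeting a preset threshold at 25 uM went to concentration series (max 50 uM), analysed relative to DMSO.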

[15] = biological target: human Protein Tyrosine Phosphatase Non-receptor Type 1 (PTPN1), PTPN1 (gene 5770) (UniProt P18031); assay: NVS_ENZ_hPTPN1: NovaScreen (NVS) Enzymatic Assay for human Protein Tyrosine Phosphatase Non-receptor Type 1 (PTPN1) (AID 2283201)
In short: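 Chemicals were first tested in duplicate at 25 uM, and those passing threshold went on to singleton concentration series topping at 50 uM. Recombinant enzyme, specific substrate, product separated by mobility shift, fluorescence read at 1.33 h; activity loss relative to DMSO.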

[16] = biological target: Tyrosine-protein phosphatase non-receptor type 11 (Homo sapiens) (UniProt Q06124); assay: NVS_ENZ_hPTPN11: NovaScreen (NVS) Enzymatic Assay for human Protein Tyrosine Phosphatase Non-receptor Type 11 (PTPN11) (AID 2283202)
In short: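 Compounds first tested in duplicate at 25 uM; those reaching ~30% inhibition rerun in singleton concentration-response, top 50 uM. Phosphatase activity measured after 0.5 h by fluorescence with mobility-shift separation, relative to DMSO.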

[17] = biological target: Tyrosine-protein phosphatase non-receptor type 12 (Homo sapiens) (UniProt Q05209); assay: NVS_ENZ_hPTPN12: NovaScreen (NVS) Enzymatic Assay for human Protein Tyrosine Phosphatase Non-receptor Type 12 (PTPN12) (AID 2283204)
In short: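 Single-concentration duplicates (25 uM) preceded singleton concentration-response up to 50 uM for chemicals passing threshold. Cell-free recombinant PTPN12 activity was read 1.33 h after dosing via fluorescence after mobility-shift separation; loss of signal versus DMSO.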

[18] = biological target: Tyrosine-protein phosphatase non-receptor type 13 (Homo sapiens) (UniProt Q12923); assay: NVS_ENZ_hPTPN13: NovaScreen (NVS) Enzymatic Assay for human Protein Tyrosine Phosphatase Non-receptor Type 13 (PTPN13) (AID 2283205)
In short: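 Screened first at a single 25 uM in duplicate; compounds passing the threshold (e.g. 30% inhibition) were rerun in concentration series, top 50 uM. Recombinant enzyme, fluorescent substrate, mobility-shift separation, 0.5 h read. Data fitted as inhibition relative to DMSO.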

[19] = biological target: Tyrosine-protein phosphatase non-receptor type 14 (Homo sapiens) (UniProt Q15678); assay: NVS_ENZ_hPTPN14: NovaScreen (NVS) Enzymatic Assay for human Protein Tyrosine Phosphatase Non-receptor Type 14 (PTPN14) (AID 2283206)
In short: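 Fluorescent substrate turnover by recombinant human PTPN14 was measured 0.5 h after compound addition, with substrate and product separated by mobility shift. Single-point screening at 25 uM, then concentration-response up to 50 uM for chemicals meeting threshold (e.g., 30% inhibition).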

[20] = biological target: human Protein Tyrosine Phosphatase Non-receptor Type 6 (PTPN6), PTPN6 (gene 5777) (UniProt P29350); assay: NVS_ENZ_hPTPN6: NovaScreen (NVS) Enzymatic Assay for human Protein Tyrosine Phosphatase Non-receptor Type 6 (PTPN6) (AID 2283210)
In short: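 Recombinant human PTPN6 from SF9 cells, enzyme activity followed by fluorescence after mobility-shift separation of substrate and product at 1.33 h. Chemicals first tested at a single 25 uM in duplicate, then confirmed across concentration series; loss of signal relative to DMSO.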

Compound: CC(C)(c1ccc(O)cc1)c1ccc(O)cc1
- AC50 [1]: 25.4 µM (active)
- outcome [1]: inactive
- outcome [2]: inactive
- outcome [3]: inactive
- outcome [4]: inactive

Compound: C=CCOC(Cn1ccnc1)c1ccc(Cl)cc1Cl (stereo not given)
- AC50 [5]: 18.6 µM (active)
- outcome [6]: inactive

Compound: CCCN(CCC)C(=O)SCC
- outcome [3]: inactive

Compound: CCSC(=O)N(CC(C)C)CC(C)C
- outcome [1]: inactive

Compound: COc1nc(C)nc(NC(=O)NS(=O)(=O)c2ccccc2OCCCl)n1
- AC50 [5]: 4.32 µM (active)
- outcome [7]: inactive
- outcome [8]: inactive
- outcome [9]: inactive

Compound: CN(C)C(=O)Nc1ccc(Cl)c(Cl)c1
- outcome [10]: inactive
- outcome [11]: inactive

Compound: COC(=O)c1c(Cl)nn(C)c1S(=O)(=O)NC(=O)Nc1nc(OC)cc(OC)n1
- outcome [12]: inactive

Compound: CCCOC(=O)NCCCN(C)C
- outcome [11]: inactive

Compound: O=C(c1ccc(O)cc1O)c1ccc(O)cc1O
- outcome [13]: inactive
- AC50 [12]: 22 µM (active)

Compound: CSC(=O)c1cccc2nnsc12
- outcome [6]: inactive
- outcome [12]: inactive
- outcome [7]: inactive
- outcome [4]: inactive

Compound: S=C([S-])NCCNC(=S)[S-].[Mn+2]
- outcome [5]: inactive
- AC50 [6]: 16.7 µM (active)
- AC50 [13]: 25 µM (active)
- AC50 [14]: 25 µM (active)
- outcome [1]: inactive
- AC50 [15]: 0.831 µM (active)
- AC50 [16]: 0.144 µM (active)
- AC50 [17]: 0.479 µM (active)
- AC50 [18]: 0.594 µM (active)
- AC50 [19]: 13.8 µM (active)
- AC50 [7]: 0.0035 µM (active)
- AC50 [8]: 0.00231 µM (active)
- AC50 [20]: 34.7 µM (active)
- AC50 [3]: 0.465 µM (active)
- AC50 [11]: 6.35 µM (active)
- AC50 [9]: 8.13 µM (active)

Compound: c1ccc2[nH]c(-c3cscn3)nc2c1
- AC50 [12]: 11.6 µM (active)

Compound: OB(O)O
- outcome [10]: inactive

Compound: CC(C)CCCCCCc1ccc(O)cc1
- outcome [6]: inactive
- outcome [12]: inactive
- outcome [10]: inactive
- outcome [15]: inactive
- outcome [16]: inactive
- outcome [18]: inactive
- outcome [19]: inactive
- outcome [8]: inactive
- outcome [11]: inactive
- outcome [4]: inactive
- outcome [9]: inactive

Compound: O=C(Nc1ccc([N+](=O)[O-])cc1Cl)c1cc(Cl)ccc1O
- outcome [10]: inactive
- AC50 [18]: 18.7 µM (active)
- outcome [9]: inactive
